Most compounds without a hit are left out; they make up all but 0.9% or so of the library.
TDP1 inh – TDP1 (human) enzyme inhibition. Q9NUW8. recombinant TDP1, AlphaScreen DNA substrate cleavage. Potency, µM (top dose mostly 130 µM), for the others: top-dose activity change, negative = inhibition, usual class: inhibitors. 350,000 tested, 0.28% active. AID 485290; also: nearly all actives have a fitted effect of over 40% in size
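Enzyme-compound mixtures sat 15 min at room temperature, followed by a 5 min reaction with 15 nM final substrate and 10 min with AlphaScreen beads. Recombinant human Tdp1 was used at 1 nM final.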
LMNA splice mod – modulators of lamin A splicing; HeLa LMNA splicing GFP/RFP minigene ratio, 48 h; Potency, µM (highest dose often 46.1 µM), for the others: at the top dose ratio change, negative = inhibition, most hits filed as inhibitors; 200,000 tested, 0.01% active; active = well fitted inhibition curve with a large enough effect in the signal ratio, with a control signal flat, not every such curve was filed as active; inconclusive = small, poorly fitted or top-dose-only effect, or effect the other way, or a change in a side signal; the % refers to the signal ratio
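S3 HeLa stable clones carrying a lamin A-EGFP splicing minigene plus DsRed2 were seeded at 600 cells/well in Opti-MEM with 2% FBS, pin-dosed and incubated 48 h at 37°C. Acumen cytometry (488 nm) gave the GFP/RFP total-intensity ratio.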
KAT2A inh – GCN5L2 (KAT2A) acetyltransferase inhibition; GCN5L2 HAT assay, ThioGlo1 CoA-SH fluorescence; 390,000 tested, 0.21% active; Potency, µM (titrated, usually from 58.9 µM), without a hit: at the top dose activity change, negative = inhibition, most hits filed as inhibitors; AID 504327
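qHTS, 1536-well. 20nM enzyme, pH 7.5 HEPES/EDTA/Tween-20 buffer; 15 min compound preinc., RT. Start: 75uM H3(1-25), 70uM AcCoA, 50uM ThioGlo1. Read Ex340/Em540 at t=0 (autofluorescence flag) and t=20 min.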
RECQ1 helicase – RECQ1 (human) helicase inhibition; RECQ1 DNA unwinding, red fluorescence kinetic read; Potency, µM (top dose mostly 57.3 µM), without a hit: at the top dose activity, negative = inhibition, most hits filed as inhibitors; 240,000 tested, 0.54% active;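 also: plate controls were vehicle for no effect and no enzyme for full effect; nearly all actives have a fitted effect of over 30% in size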
Target sequence (P46063 whole entry, looked up): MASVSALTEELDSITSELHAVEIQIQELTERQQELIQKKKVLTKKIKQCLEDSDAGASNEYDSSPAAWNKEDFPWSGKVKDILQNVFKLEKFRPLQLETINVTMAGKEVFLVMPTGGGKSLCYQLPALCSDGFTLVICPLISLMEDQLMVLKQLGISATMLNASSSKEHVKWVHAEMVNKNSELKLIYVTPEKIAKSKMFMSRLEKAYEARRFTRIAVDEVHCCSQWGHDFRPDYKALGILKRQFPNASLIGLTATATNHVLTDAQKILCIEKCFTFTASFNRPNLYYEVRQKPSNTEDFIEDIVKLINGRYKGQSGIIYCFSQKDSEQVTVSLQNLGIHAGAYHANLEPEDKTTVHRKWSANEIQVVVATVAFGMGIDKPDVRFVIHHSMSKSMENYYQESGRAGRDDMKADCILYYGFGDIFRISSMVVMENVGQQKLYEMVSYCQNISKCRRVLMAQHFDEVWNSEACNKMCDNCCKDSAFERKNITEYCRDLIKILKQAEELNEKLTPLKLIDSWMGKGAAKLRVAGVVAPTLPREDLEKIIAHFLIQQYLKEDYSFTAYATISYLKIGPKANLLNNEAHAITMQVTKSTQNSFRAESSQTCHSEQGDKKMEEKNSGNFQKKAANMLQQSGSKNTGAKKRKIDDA
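50 nM RECQ1T1 preincubated 15 min with compound in Tris pH 8.0 buffer with MgCl2, DTT, Tween-20 and 2.5 ug/ml poly(dI-dC); started with 200 nM TAMRA/BHQ-2 forked duplex and 2 mM ATP. Unwinding read as fluorescence (525/598 nm), two reads 2 h apart.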
BLM inh – blocks DNA unwinding by human BLM helicase. P54132. recombinant BLM DNA unwinding, fluorescence dequenching. Potency, µM (top dose mostly 56.1 µM), inactives show at the highest dose activity change, negative = inhibition, usual class: inhibitors. 350,000 tested, 0.2% active;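 also: plate controls were vehicle for no effect and no enzyme for full effect; nearly all actives have a fitted effect of over 35% in size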
APE1 inh-1 – blocks human APE1 abasic DNA cleavage | recombinant APE1, TAMRA/BHQ-2 abasic DNA cleavage fluorescence | Potency, µM (highest dose often 65.8 µM), inactives show at the top dose activity change, negative = inhibition, actives largely listed as inhibitors | 350,000 tested, 0.35% active;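 also: plate controls were vehicle for no effect and reference inhibitor for full effect; nearly all actives have a fitted effect of over 55% in size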
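Compound pre-exposure to 0.75 nM APE1, 15 min at ambient temperature. Reaction initiated with 50 nM TAMRA/BHQ-2 THF substrate, read immediately in kinetic mode, 525 nm excitation, 598 nm emission.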
APE1 dye cs – DNA dye displacement counter-screen activity | DNA fluorescent dye displacement counterscreen, fluorescence | AID 2564 | 480 tested, 7% active | Potency, µM (series often up to 28.5 µM), for inactives: at the top dose activity change, negative = inhibition, hits mostly inhibitors | shares compounds with APE1 inh-1;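 also: loss of thiazole orange fluorescence as the dye is displaced from duplex DNA; 0% = ThO with dsDNA and no compound and -100% = ThO without dsDNA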
EndoIV counter – Endo IV (E. coli) inhibition counter-screen | shares compounds with APE1 inh-1 | E. coli Endo IV, fluorogenic AP-site DNA cleavage | Potency, µM (doses to about 27.1 µM), for the others: top-dose activity change, negative = inhibition, hits mostly inhibitors | 560 tested, 4% active | AID 2565;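 also: plate controls were uninhibited enzyme wells for no effect and no enzyme buffer wells for full effect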
APE1 inh-2 – APE1 (human) endonuclease inhibition, confirmation | shares compounds with APE1 inh-1 | purified APE1, fluorogenic abasic-site DNA cleavage | Potency, µM (highest dose often 57.1 µM), for the others: at the top dose activity change, negative = inhibition, most hits filed as inhibitors | 750 tested, 44% active; also: nearly all actives have a fitted effect of over 30% in size
APE1 FP – APE1 (human) DNA binding inhibition, fluorescence polarization. shares compounds with APE1 inh-1. APE1 binding to TAMRA-labelled double-stranded DNA, fluorescence polarization displacement. Potency, µM (titrated, usually from 28.5 µM), for inactives: at the highest dose activity, negative = inhibition, actives largely listed as inhibitors. 480 tested, 7% active. AID 2573
An asterisk follows results filed as active; i = inactive; ? = inconclusive; . = no result shown; [ ] = dose if it differs, or a comment. Unless noted, calls follow the shape of the dose curve; as a rule, active = well fitted curve in the direction sought with a large enough effect; inconclusive = small, poorly fitted or top-dose-only effect, or another doubt; inactive = no such curve, though single readings can be large; an effect the other way counts as inactive or inconclusive. Unless noted, % is scaled to controls: 0 for no effect and ±100 for the full control effect; potency is read from the fitted curve at half-maximal effect.

SMILES	TDP1 inh	LMNA splice mod	KAT2A inh	RECQ1 helicase	BLM inh	APE1 inh-1	APE1 dye cs	EndoIV counter	APE1 inh-2	APE1 FP
Cc1ccc2oc(=O)n(CC(=O)OC(C)C)c2c1	0%	4%	-4%	-8%	3%	?	-11%	-4%	-8%[24.4 µM]	?
CCCCn1cc[n+](C)c1	6%	.	14%	-12%	-3%	2%	.	.	.	.
O=[N+]([O-])c1cccc2c[nH]nc12	.	.	?	28µM*	-27%	6.3µM*	.	-47%[57.1 µM]	13µM*	.
CC1(C)CC(=O)C=C(NCc2ccccc2)C1	-10%	14%	0%	i	0%	?	-2%	1%	?	13%
COc1ccc(C2=Nn3c(nnc3-c3ccccc3OC)SC2)cc1	0%	.	.	.	.	.	.	.	.	.
COc1cccc(C2c3c(ncn(-c4ccc(Br)cc4)c3=N)Oc3ccc4ccccc4c32)c1 (configuration not stated)	3%	.	.	.	.	.	.	.	.	.
O=C(Nc1ccc([N+](=O)[O-])cc1)Nc1ccc2[nH]c(=O)[nH]c2c1	-2%	.	-6%	-27%	-24%	?	-18%	-3%	?	11%
CC(=O)C1=C(O)C(=O)N(Cc2ccccc2)C1c1ccco1 (configuration not stated)	0.79µM*	0%	-4%	-15%	-6%	1µM*	-5%	5%	?	0%
Cc1ncc(CO)c(/C=N/NC(=O)c2cc(O)c(O)c(O)c2)c1O	?	-4%[46 µM]	-17%	14µM*	5.6µM*	4µM*	-10%	156%	?	5%
O=c1c2ccccc2nc(-c2ccc(Cl)cc2)n1CCCOc1ccccc1F	.	.	-1%	.	-4%	.	.	.	.	.
COC(=O)c1cc2oc3ccccc3c2n1Cc1ccccn1	-4%	-13%	-1%[0.501 µM]	-3%	-2%	?	-9%	2%	-2%[24.4 µM]	8%
C[C@@H]1O[C@@H](OC[C@@H]2O[C@H](Oc3c(-c4ccc(O)cc4)oc4cc(O)cc(O)c4c3=O)[C@@H](O)[C@H](O)[C@H]2O)[C@H](O)[C@H](O)[C@H]1O	6%	.	-7%	.	.	6%	.	.	.	.
COc1ccc2nc(-c3ccc(N(C)C)cc3)sc2c1	4%	.	.	i	0%	-2%	.	.	.	.
COc1ncc2nc(C)c(=O)n(CCC#N)c2n1	.	.	-6%	1%	-1%	0%	.	.	.	.
CCOCC	2%	.	?	-11%	-4%	-3%	.	.	.	.
O=C1N=C(N2CCN(c3ccccc3)CC2)S/C1=C\c1ccco1	-5%	8%[46 µM]	?	-15%	-6%	?	.	.	.	.
O=C1/C(=C/c2ccco2)SC(=S)N1CC1CCCO1 (configuration not stated)	-5%	.	1%	22µM*	-27%	10µM*	-7%	-3%	7.9µM*	-12%
CN(C)c1ccc(O)c2c1C[C@@H]1C[C@H]3C(N(C)C)C(=O)C(C(N)=O)=C(O)[C@@]3(O)C(=O)C1=C2O (some centres not stated)	.	.	1%	?	-12%	.	-2%[57.1 µM]	10%[57.1 µM]	-11%	?
Cc1c(C(=O)N2CCN(c3ccccc3)CC2)sc2nc3n(c(=O)c12)CCC3	2%	-16%[46 µM]	-2%	.	-1%	-14%	.	.	.	.
O=C(O)C1CC=CCC1C(=O)Nc1ccccc1 (configuration not stated)	22µM*	3%	-5%	-5%	-1%	-17%	.	.	-23%	.
Cc1c(-c2ccc(Cl)cc2)oc(=O)c2c(N)n(-c3ccccc3)nc12	50µM*	?	-6%	-10%	?	-7%	.	.	?	.
O=C(N/N=C/c1c[nH]c2ccc(Br)cc12)c1ccncc1	89µM*	-5%	31%	-6%	?	-4%	.	.	-12%	.
COc1c(O)cc2c(c1O)C(=O)CC(c1ccccc1)O2 (configuration not stated)	1%	.	-2%	-10%	-3%	25µM*	-3%	2%	-11%[24.4 µM]	0%
CCCCNc1nc(C#N)nc(Nc2ccccc2)n1	6%	.	.	4%	-7%	-18%	.	.	.	.

Screens: PubChem, National Center for Advancing Translational Sciences (NCATS)
